Bioassay records as filed in PubChem.
Tg IFNy HTS = inhibitors of Toxoplasma gondii growth with IFN-gamma | AID 1259416 | hit rate 3.8% among 69,000 | activity change, negative = inhibition, % (concentration not given with the values) | Toxoplasma gondii growth in IFN-gamma-treated host cells; active compounds read low; in the data active = activity change below about -70%, passing the limit was not always enough;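 note: host cells are HeLa cells infected with Toxoplasma gondii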
An asterisk follows results filed as active. Only a selection was taken, and hits are over-represented in it overall.

SMILES | Tg IFNy HTS
Brc1ccc(-c2nnc3ccc4ccccc4n23)cc1 | -12.0
COc1cc(C(=O)Oc2ccc(C3CCCCC3)cc2)cc(OC)c1OC | -93.6*
COCCN(C)C(=O)C1CC2(CO1)CN(Cc1ccc(OC)cc1)c1ccccc12 (stereo not given) | -34.7
CN(Cc1ccccc1)C(=O)c1cc2cccnc2n(Cc2ccccc2)c1=O | 16.4
COc1cccc2c1C(=O)c1c(O)c3c(c(O)c1C2=O)C[C@@](O)(C(=O)CO)C[C@@H]3O[C@H]1C[C@H](N)[C@@H](O)[C@H](C)O1 | -83.9*
CC(=O)N1CCCC2(C1)CN(c1nncs1)CCO2 (stereo not given) | -1.2
CC(NC(=O)CCc1ccc2c(c1)n(C)c(=O)n2C)c1nc2ccccc2n1C(C)C (stereo not given) | 35.6
Nc1ncnc2c1ncn2[C@@H]1O[C@H](CO)[C@@H](O)[C@H]1O | 14.0
COc1ccccc1C(CCNS(=O)(=O)c1ccccc1)c1ccc2c(c1)OCO2 (stereo not given) | -74.7*
O=C(c1cc2cccnc2n(Cc2ccc(F)cc2)c1=O)N1CCN(c2cccc(Cl)c2)CC1 | -119.3*
CO[C@@H]1[C@H](N(C)C(=O)c2ccccc2)C[C@H]2O[C@]1(C)n1c3ccccc3c3c4c(c5c6ccccc6n2c5c31)C(=O)NC4 | -84.2*
COC(=O)c1sc(-c2cccs2)cc1NS(=O)(=O)c1ccsc1C(=O)OC | -85.4*
Cc1ccc(-c2cc(O)c3c(c2)CN(CC2CCCN2C)CCO3)s1 (stereo not given) | -5.8
CCCN1C(=O)CCc2cc(NC(=O)Cc3ccc(Cl)cc3)ccc21 | -8.9
O=C(NCc1cccc(Cl)c1)c1c(O)c2cccnc2n(-c2ccc(F)cc2)c1=O | 127.5
Cc1nc(CN(C)Cc2c(C)n(C)n(-c3ccccc3)c2=O)no1 | 6.5
O=C(Oc1ccc(Cl)c2cccnc12)c1cccnc1 | -67.6
S=c1nc[nH]c2nc[nH]c12 | -70.5*
CCOC(=O)C1CCN(c2nc(-c3ccc(Cl)cc3)nc3ccccc23)CC1 | -32.4
Cc1cc(C(=O)N2Cc3nccn3CC(CN(C)C(C)C)C2)no1 (stereo not given) | 81.7
Cc1cccc(CNc2nc(-c3nnc(-c4ccc(F)cc4)o3)nc3ccccc23)c1 | -101.0*
O=S(=O)(Cc1cc(Cl)sc1Cl)c1ccc(Cl)cc1 | -101.0*
c1ccc(-c2ccc(-c3nccn3CCCn3ccnc3)cc2)nc1 | -1.2
CNC(=O)[C@@H]1C[C@H](N)CN1S(=O)(=O)c1sccc1C | 3.6
CCOc1ccccc1NC(=O)Cn1c(=O)cc(C(=O)N2CCCC2)c2ccccc21 | -52.5
SMILES | Tg IFNy HTS
Cc1onc(C(=O)Nc2ccc3c(c2)N(S(C)(=O)=O)CC3)c1Cn1cccn1 | -35.9
Cc1ccc(NC(=O)c2nnn(Cc3nc(-c4ccc(Cl)cc4)oc3C)c2C)c(Cl)c1 | -34.0
Cc1ccc(-c2cc(O)c3c(c2)CN(C(=O)c2cccc(F)c2)CCO3)s1 | -70.1*
CS(=O)(=O)Nc1nc(CC(=O)O)cs1 | -10.0
CN(CCn1ccc2ccccc21)Cc1cnc(N)nc1 | -1.1
CO/N=C1\CC(C)(C)Cc2c(-c3ccn(C(=O)c4cccs4)n3)sc(SC)c21 | -76.2*
COc1ccc(OC)c(NC(=O)c2nnn(Cc3nc(-c4cccc(Cl)c4)oc3C)c2C)c1 | 54.4
O=C(Cn1c(SCC(=O)N2CCc3ccccc3C2)nc2ccccc21)NC1CCCC1 | 2.6
C=CCN(Cc1cnn(CC)c1)Cc1ccccc1C | 14.5
COCCN1CCOCC2(CCCN(C(=O)c3ccc4ncccc4c3)C2)C1 (stereo not given) | -4.1
COc1ccc(CN2CC3(COC(C(=O)CCN4CCOCC4)C3)c3ccccc32)cc1 (stereo not given) | -36.4
CN1CCCn2c(nc(CNC(=O)c3nccn3C)cc2=O)C1 | -15.3
CCc1nc(CN(C)CCC(=O)NC2CCCCCC2)no1 | -2.2
COc1ccc(C2c3[nH]c4ccccc4c3CCN2C(=O)c2ccc(N(C)C)cc2)cc1 (stereo not given) | 57.5
C=Cn1cc(CN2CCC(CNC(=O)NC(C)(C)C)CC2)cn1 | -0.5
C=C(C)[C@@H]1CC[C@]2(CO)CC[C@]3(C)[C@H](CC[C@@H]4[C@@]5(C)CC[C@H](O)C(C)(C)[C@@H]5CC[C@]43C)[C@@H]12 | 2.6
COC(=O)[C@@H]1C[C@@H](NC(=O)c2ccc(-c3ccc(OC)cc3)o2)CN1C | 3.7
CC(C)c1nc2ccc(Br)cn2c1NC1CCCCC1 | 36.3
Cc1ccc(OCc2occc2C(=O)N2CCOC(C(F)(F)F)C2)cc1 (stereo not given) | -1.5
CCCc1nc(-c2nc(CC3CCN(C)CC3)no2)cs1 | -5.6
Clc1ccc(Sc2nc3ccccc3nc2Sc2ccc(Cl)cc2)cc1 | 17.2
COc1ccc(-c2cc(C(=O)O)[nH]n2)cc1 | -30.4
CC(C)C(NC(=O)c1cc(-c2ccncc2)c2cnccc2n1)c1cccs1 (stereo not given) | -87.3*
Nc1ncc(C(=O)N2CCCC(CCc3ccc(F)cc3)C2)c(-c2ccccc2)n1 (stereo not given) | -26.5
Cn1ccnc1-c1nc(NCCN2CCOCC2)ncc1-c1cccs1 | 4.6
SMILES | Tg IFNy HTS
COc1ccc(-c2nccc(C(F)(F)F)n2)cn1 | 61.8
CCN1C(=O)CCc2cc(NC(=O)c3ccc(F)cc3)ccc21 | -26.0
Cc1c(C(=O)N2CC(C)CC(C)C2)oc2ccc3c(c12)C(=O)CC1(CCCCC1)O3 (stereo not given) | -51.3
CN(C)S(=O)(=O)N1CCO[C@H]2[C@@H](OCc3cccnc3)CC[C@H]21 | 1.9
CCCCCCCCCCC[C@@H](C[C@@H]1OC(=O)[C@H]1CCCCCC)OC(=O)[C@H](CC(C)C)NC=O | -82.3*
Cc1ccc2nc(-c3ccc(Cl)c(C)c3)cn2c1 | -97.2*
COc1ccc(C(=O)NCCc2csc(-c3cccc(F)c3)n2)cc1OC | 31.7
CN1CC2(CCCN(C(=O)CCCn3cncn3)CC2)OC1=O (stereo not given) | 1.5
CCOc1ccc(NC(=O)CC(=O)N2CCC3(CCCN(C)C3=O)C2)cc1 (stereo not given) | -3.3
COc1ccc(CN2C[C@H]3OCCN(CCN(C)C)[C@H]3C2)cc1 | 6.2
CCCCCN=c1ccn(Cc2ccccc2)c2ccccc12 | -0.3
N#Cc1ccc2c(c1)CN(C(=O)c1cccnc1)C2c1cnco1 (stereo not given) | 4.9
CCOC(=O)N1CCC2(CC1)OC(=O)C(C)=C2C(=O)NCCOC | 31.5
O=C(Nc1ccccc1)c1ncoc1-c1ccccc1 | -13.7
Cc1[nH]c2c(c1C(=O)NCc1cccnc1N1CCN(C)CC1)C(=O)CCC2 | -5.5
COC(=O)[C@@H]1C[C@@H](NC(=O)CCC(=O)N2CCCCCC2)CN1C | -5.7
CC1CCN(S(=O)(=O)c2ccc3c(c2)CCC(=O)N3CC(=O)Nc2ccc3c(c2)OCCO3)CC1 | -88.0*
O=C(O)Cc1nn(Cc2nc3cc(C(F)(F)F)ccc3s2)c(=O)c2ccccc12 | 20.0
C=C1SC(=Nc2ccccc2Cl)N(C(=O)c2sc3ccccc3c2Cl)C1(C)C | -28.2
CNC(=O)[C@H]1C[C@@H]2CN(Cc3ccoc3)C[C@@H]2N1C | -1.7
Cc1ncccc1OC1(C(=O)N2CC(N)C2)CCNCC1 | 10.3
CC(=O)N[C@H]1CCN(C(=O)c2cccc(-c3cccc(F)c3)c2)C1 | 7.4
C=CCNC(=O)C1(Cc2ccc(-c3ccccc3F)cc2)CCCNC1 (stereo not given) | -36.1
CC[C@H](NC(=O)c1c(C)c(-c2ccccc2)nc2ccccc12)c1ccccc1 | -12.1
CCOc1nc(Nc2ccc(C(C)C)cc2)nc(NC2CCCCC2)n1 | -87.0*
COc1ccc(-c2nc3c(s2)CN(S(=O)(=O)c2ccc(C)cc2)CC3)cc1OC | -87.1*
